In PubChem BioAssay (NCI):
The panel holds about 79,000 compounds, 15% with a hit somewhere; the sample as a whole holds those more often. Activity calls are given as the source filed them. Cut-off read from the data, not from the text of the source: active = growth inhibition above about 70%; inactive = the rest.

What was measured:
[1] = NCI Yeast Anticancer Drug Screen. Data for the rad50 strain (AID 155);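 note: 0% = growth of vehicle-only cultures of the same strain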; conditions: S. cerevisiae rad50 strain growth inhibition; at 50.0 µM; active compounds read high
Outline: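 A DNA repair-deficient yeast mutant serves as the test organism; compound-induced growth inhibition is calculated against vehicle-treated cells.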

[2] = NCI Yeast Anticancer Drug Screen. Data for the mec2-1 strain (AID 157); conditions: S. cerevisiae mec2-1 strain, at 50.0 µM, active compounds read high
Outline: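 mec2-1 yeast strain, carrying an alteration in DNA damage repair or cell cycle control, was exposed to compounds; growth inhibition was measured relative to vehicle-treated controls.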

[3] = NCI Yeast Anticancer Drug Screen. Data for the sgs1 mgt1 strain (AID 161);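 note: 0% = growth of cultures given vehicle only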; conditions: S. cerevisiae sgs1 mgt1 strain, at 50.0 µM, active compounds read high
Outline: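 Compounds are added to genetically altered yeast, and growth is compared with cultures given vehicle alone to give percent inhibition.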

[4] = NCI Yeast Anticancer Drug Screen. Data for the cln2 rad14 strain (AID 165);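 note: 0% = growth equal to vehicle treated cultures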; conditions: S. cerevisiae cln2 rad14 strain, at 50.0 µM, active compounds read high
Outline: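 Yeast carrying cln2 and rad14 alterations (cell cycle control and DNA damage repair) were exposed to compounds. Growth inhibition was measured against vehicle-treated controls.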

[5] = NCI Yeast Anticancer Drug Screen. Data for the bub3 strain (AID 167); conditions: S. cerevisiae bub3 mutant strain, at 50.0 µM, active compounds read high
Outline: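 Inhibition values come from growth of compound-treated mutant yeast normalised to vehicle-treated controls.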

[6] = NCI Yeast Anticancer Drug Screen. Data for the mlh1 rad18 strain (AID 175); conditions: S. cerevisiae mlh1 rad18 strain growth inhibition; at 50.0 µM; active compounds read high
Outline: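 Growth inhibition of the yeast strain was measured after compound exposure and expressed relative to vehicle-treated controls. The strain carries defined defects in DNA damage repair.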

Measured: growth inhibition

O=C(NNC(=O)c1ccccc1Br)c1ccccc1
inactive: [1] -17.6% | [2] -45% | [3] -5.4% | [4] 3.45% | [5] -21.5% | [6] -23.6%

Cc1ccc2c(c1)nc1n2C(c2c(F)cccc2F)SC1 (stereo unspecified)
inactive: [1] 0.15% | [2] -6.45% | [3] 26.9% | [4] 13.4% | [5] 29.3% | [6] -3.7%

C=C1C(=O)C[C@@H]2CC(C)(C)C[C@]12CC(=O)O
inactive: [1] -11.1% | [2] -41.5% | [3] -1.65% | [4] -7.05% | [5] -9.15% | [6] -17.1%

CCOC(=O)CCC(C(=O)c1cccnc1)c1ccccn1 (stereo unspecified)
inactive: [1] -4% | [2] -3.6% | [3] 6.7% | [4] -52.9% | [5] -4.6% | [6] -7.05%

OC1(c2ccccc2)CC2C=CC1C2 (stereo unspecified)
inactive: [1] -5.9% | [2] 8.2% | [3] 8.05% | [4] 17.2% | [5] 15.3% | [6] 5.15%

Oc1ccc2ccccc2c1/C=N\Sc1ccc(Br)cc1
inactive: [1] 35.1% | [2] 37.5% | [3] 64.2% | [4] 28.5% | [5] 32.2% | [6] 49.5%

OC(c1cc(C2CCCCC2)nc2ccccc12)C1CCCCN1 (stereo unspecified)
inactive: [1] -13.1% | [2] -0.85% | [3] 8.85% | [4] 2.6% | [5] -5.7% | [6] -12.7%

C(=C\c1cccc2ccccc12)/c1ccc(-c2ccccc2)cc1
inactive: [1] -5.9% | [2] -45% | [3] -0.75% | [4] 12.1% | [5] -3.45% | [6] 5.75%

CN1c2ccccc2C(=O)NC12CCN(CC1COc3ccccc3O1)CC2 (stereo unspecified)
inactive: [1] 58.1% | [4] 62.9% | [5] 66.5% | [6] 66%
active: [2] 71.4% | [3] 82.4%

O=C(O)c1cccc(C(=O)O)[n+]1[O-]
inactive: [1] 6.05% | [2] -22.6% | [3] -17.8% | [4] 2.4% | [5] -11.8% | [6] -10%

COC(=O)N/N=C(\C)c1sc(-c2nc(C)c(/C(C)=N/NC(=O)OC)s2)nc1C
inactive: [1] 17.9% | [2] 0.95% | [3] -27.4% | [4] -35.6% | [5] 3.05% | [6] 1.05%

COc1cc2c(cc1OC)C(c1ccccc1[N+](=O)[O-])=NCC2
inactive: [1] 0.2% | [2] -0.8% | [3] 29.7% | [4] 11.7% | [5] 22.5% | [6] 15.2%

O=C(CCCl)OC1CCCC1
inactive: [1] 1.5% | [2] -9.8% | [3] -3.6% | [4] -30.4% | [5] -5.65% | [6] 9%

CN(CCC(=O)O)S(=O)(=O)c1ccccc1
inactive: [1] -13.1% | [2] -17.2% | [3] -10.6% | [4] -9.1% | [5] -46.4% | [6] -3.8%

CNC(=O)OCc1nc(SC(C)C)n(C)c1COC(=O)NC
inactive: [1] -16% | [2] -10.3% | [3] -27.9% | [4] 4.3% | [5] -18.7% | [6] -28.1%

CCOC(=O)c1nc2ccccc2nc1NCc1ccc(OC)c(OC)c1
inactive: [1] 0.65% | [2] 13.1% | [3] -7.75% | [4] 19.7% | [5] -0.05% | [6] -11.4%

CC12CC3OC3CC1CCC1C2CCC2(C)C1CCC21OCCO1 (stereo unspecified)
inactive: [1] 16% | [2] -32.7% | [3] 3.6% | [4] 3.15% | [5] 23.1% | [6] 22.6%

O=C1Oc2ccccc2C(=O)Oc2ccccc2C(=O)Oc2ccccc2C(=O)Oc2ccccc21
inactive: [1] -43.7% | [2] -38.6% | [3] -24.2% | [4] -8.25% | [5] -22.1% | [6] -29.6%

O=C1c2ccccc2N2OC3(N4CCOCC4)CCCC3C12c1ccccc1 (stereo unspecified)
inactive: [1] 57.5% | [2] 21.9% | [3] 45.3% | [4] 25.9% | [5] 60% | [6] 48.5%

OCCOCC#CCOCCO
inactive: [1] 3.9% | [2] -0.25% | [3] -2.35% | [4] -7.45% | [5] -9.25% | [6] 9.3%

CC(C)(C)NC1=NCCNC(c2ccccc2)=C1
inactive: [1] -33.5% | [2] -52.2% | [3] -19.4% | [4] -4.65% | [5] -30.8% | [6] -23.9%

COc1ccc(C(NC(N)=O)c2cc3c(cc2OC(C)=O)OCO3)c(OC)c1 (stereo unspecified)
inactive: [1] 10.8% | [2] 4.65% | [3] -2.45% | [4] 22.4% | [5] -3.25% | [6] 16.3%

O=C1C(=Cc2ccccc2)C(=O)c2ccccc21
inactive: [1] 2.55% | [2] 25.6% | [3] 8.65% | [4] -17.6% | [5] 24.7% | [6] 9.3%

Nc1c[nH]c(=S)s1
inactive: [1] 36.9% | [2] 18.8% | [3] 54.7% | [4] 0.9% | [5] 39.6% | [6] 51.2%

CC(=O)c1sc2c(c1OC(=O)c1ccc(Cl)cc1)c(=O)n(-c1ccccc1)c(=S)n2-c1ccccc1
inactive: [1] 9.55% | [2] -8.9% | [3] -11.2% | [4] 7.95% | [5] 11.9% | [6] 9.05%

CC(C)=CCC/C(C)=N\Nc1ccc([N+](=O)[O-])cc1[N+](=O)[O-]
inactive: [1] -39.4% | [2] -6.7% | [3] 4.75% | [4] -15.6% | [5] 2.15% | [6] 5.4%

COc1cc2ccc1-c1cc(ccc1O)CC1c3cc4c(cc3CCN1C)Oc1c(OC)cc3c(c1O4)C(C2)N(C)CC3 (stereo unspecified)
inactive: [1] 1% | [2] -7.15% | [3] -18.5% | [4] -1.7% | [5] -6.15% | [6] 0.25%

COc1ccc(C(C)c2cc3c(cc2OC)OCO3)cc1OC (stereo unspecified)
inactive: [1] -4.95% | [2] -6.7% | [3] 11.1% | [4] 5.2% | [5] 16.9% | [6] 25.3%

Nc1cnccn1
inactive: [1] 1.55% | [2] 4.1% | [3] 0.75% | [4] -4.3% | [5] 9.3% | [6] -10.6%

COc1ccc(/C=C/C(=O)c2ccccc2)cc1
inactive: [1] 25.7% | [2] -18.1% | [3] -12.6% | [4] 2.25% | [5] -28.9% | [6] 4.9%

CN1CCN(CCNNCCN2CCCC(O)C2)CC1 (stereo unspecified)
inactive: [1] 3.2% | [2] -1.65% | [3] -5.15% | [4] -6.05% | [5] -7.25% | [6] 10.7%

CCCCCCN(CCCCCC)C(=S)N/N=C(\C)c1ccccn1
active: [1] 85% | [2] 85.5% | [3] 83.7% | [4] 72.3% | [5] 87.6% | [6] 82.2%

Cc1ccc(NC(=O)C(=O)C(C2C(C)CC(=O)C2CC(=O)O)[N+](=O)[O-])cc1 (stereo unspecified)
inactive: [1] 23.6% | [2] 11.7% | [3] 12.2% | [4] 17.7% | [5] 13.7% | [6] 30.6%

CCOC(C#CC(C)=O)OCC
inactive: [1] 31.1% | [2] 31.3% | [3] 22.9% | [4] 6.65% | [5] 46% | [6] 47.9%

CC(C)CC(NC(=O)CCCCCl)C(=O)O (stereo unspecified)
inactive: [1] -1.85% | [2] -4.65% | [3] 0.25% | [4] 2.75% | [5] -3.4% | [6] 6.05%

COC(=O)C(C(=O)C(=O)Nc1ccccc1C(C)=O)c1nc2ccc(Cl)cc2[nH]c1=O (stereo unspecified)
inactive: [1] -31.9% | [2] -16.2% | [3] -12.3% | [4] -4.45% | [5] -19.3% | [6] -14.4%

COc1cc(CCNC2=CC(=O)c3ncccc3C2=O)ccc1O
inactive: [1] 31.6% | [2] 34% | [3] -8.25% | [4] 4.95% | [5] 5.8% | [6] 14.3%

N#Cc1ccccc1NC(=O)C(=O)C(C(=O)c1ccccc1F)C1OC(=O)c2ccccc21 (stereo unspecified)
inactive: [1] -1.1% | [2] -10.8% | [3] -5.25% | [4] -5.5% | [5] -16.2% | [6] -2.4%

O=C1c2cc3c(cc2CC12Cc1cc4c(cc1C2=O)CCCC4)CCCC3
inactive: [1] -42.1% | [2] -14.2% | [3] -22.3% | [4] -16.8% | [5] -4.25% | [6] -37.1%

CC[O-].CC[O-].O=C1C=C([O-])C(=O)c2ccccc21.O=C1C=C([O-])C(=O)c2ccccc21.[Ti+4]
inactive: [1] 17.3% | [2] 14.3% | [3] 15.4% | [4] 26.2% | [5] 30.4% | [6] 4.9%

O=C1S/C(=C2\C(=O)N(CN3CCCCC3)c3ccc(Br)cc32)C(=O)N1CN1CCCCC1
inactive: [1] 37.4% | [2] -2.9% | [3] 9.35% | [4] -2.05% | [5] -1.6% | [6] 22.2%
